Experimental data published in PubChem BioAssay AID651958 (The Scripps Research Institute Molecular Screening Center, 2012).
Hit rate of the full screen: of about 370,000 compounds, about 2,000 (0.54%) were called active. Only a selection was taken, and actives are over-represented in it overall. Values without a mark were called inactive. No stated cut-off is given here; in the data, active means inhibition above about 30%; inactive means the rest.

system: Crimean-Congo hemorrhagic fever virus L polyprotein viral ovarian tumor (vOTU) protease domain; test: CCHFV vOTU protease inhibitors, primary screen, biochemical, Pep-AMC substrate, fluorescence (AID 651958); details: at 11.5 µM, stronger effect = higher value; further: 0% = vehicle wells with enzyme and 100% = no enzyme wells

Compound | inhibition
O=C1Nc2ccccc2-n2nnnc2C1N1CCN(c2cccc(C(F)(F)F)n2)CC1 (stereo not drawn) | 32.5% (active)
COc1ccc2c(c1)c(=Cc1ccc(N(C)C)cc1)c1cc(-c3ccccc3)[n+](C)n12 | 55.6% (active)
CCn1nnnc1SCC(=O)Nc1ccc(N(C)C)cc1 | 30.6% (active)
CCc1ccc2c(c1)NC(=O)C2(C)Cc1ccc(OC(F)(F)F)cc1 (stereo not drawn) | 31.4% (active)
Cc1cc(=O)[nH]c(SCC(=O)Nc2ccc(Cl)cc2C)n1 | -2.3%
Cc1nnc(NC(=O)Cn2c(=O)sc3ccccc32)s1 | -3.29%
Cc1ccc(S(=O)(=O)/N=S(\C)C(C)C)cc1 (stereo not drawn) | -11.6%
Cc1cc(C)cc(NC(=S)NCCCN2CCOCC2)c1 | 0.01%
Cc1ccc(NC(=O)c2nc[nH]c2C(=O)N[C@@H](CCCCNC(=O)OC(C)(C)C)C(=O)OC(C)(C)C)cc1 | 27.1%
CCC(C(=O)NCc1cccnc1)n1nc(C)c2sc3ccccc3c2c1=O (stereo not drawn) | -2%
CCOC(=O)c1ccc(NC(=O)c2nc[nH]c2C(=O)N[C@@H](CCCCNC(=O)OC(C)(C)C)C(=O)OC(C)(C)C)cc1 | 29.6% (active)
COP(=O)(Sc1ccccc1)C(Cc1ccccc1)NC(=O)OCc1ccccc1 (stereo not drawn) | 3.36%
CCCCN=C1C([N+](=O)[O-])=CC=C2C1=NC1(CCCCC1)N2O | 9.17%
Cc1oc2c(F)c(F)c(F)c(F)c2c1S(=O)(=O)Nc1cccc(C(F)(F)F)c1 | 43.8% (active)
COCCCN(C(=S)Nc1c(C)cc(C)cc1C)C(C)c1ccncc1 (stereo not drawn) | -6.09%
CCCCNS(=O)(=O)c1ccc2nc(SCC(=O)Nc3cc(C)cc(C)c3)[nH]c2c1 | 4.67%
O=C(COCc1cc(-c2ccc3c(c2)OCO3)on1)N1CCN(c2cccc(Cl)c2)CC1 | 7.08%
CC(C)CC1(C)NC(=O)N(CC(=O)Nc2ccc3c(c2)OCCO3)C1=O (stereo not drawn) | -6.35%
Cc1ccc(S(=O)(=O)N[C@H](CO)C(C)C)cc1 | 6.27%
Cc1nc2c(C(=O)NCc3cccs3)cnn2c(C)c1Cc1ccc(F)cc1 | 4.83%
COc1ccc(CN2C(=O)C(CC(=O)NCc3cccc4ccccc34)CC(C(=O)N3CCOCC3)=C2C)cc1 (stereo not drawn) | 7.84%
CN(Cc1c(F)cccc1Cl)C(=O)COC(=O)Cn1cnc2ccccc2c1=O | -6.54%
Cc1ccc(CN2CCCCC(NC(=O)C3CCCCC3)C2=O)cc1 (stereo not drawn) | 6.33%
CC1CCCN(S(=O)(=O)c2ccc(N(C(=O)c3cnccn3)C(C(=O)NC3CCCCC3)c3cccs3)cc2)C1 (stereo not drawn) | 3.18%

Compound | inhibition
CN1CCN(S(=O)(=O)c2cccc(C(=O)Nc3sccc3C#N)c2)CC1 | -2.97%
CCCNC(=S)N1CCC(NC(=O)C23CC4CC(CC(C4)C2)C3)CC1 | -4.34%
Cc1nc2ccccc2c(=O)n1-c1ccc(F)c(NC(=O)c2cccs2)c1 | -0.94%
CCCCCCCNc1nc(Cl)nc(NCCO)n1 | 12.8%
Cn1c(=NC(=O)c2cnccn2)sc2ccccc21 | 36.4% (active)
Cc1ccc(NC(=O)c2ccc(S(=O)(=O)NCC3CCCO3)cc2)cc1C (stereo not drawn) | -7.16%
COCCCNS(=O)(=O)c1cccc(S(=O)(=O)c2cccc(S(=O)(=O)NCCCOC)c2)c1 | -10.2%
COc1cc(Cl)c(C)cc1NC(=O)[C@@H]1CCCN1C(=O)c1cccs1 | -1.68%
CCCn1nc(Oc2nc(NC(C)C)nc(N(C)C)n2)ccc1=O | -1.37%
COC(=O)[C@]12C[C@H](CC(=O)NCc3ccccc3)C(=O)N(CCC3=CCCCC3)C1=C[C@H](C(C)(C)C)O[C@@H]2C | 24.8%
Cc1ccc(N(CCC(=O)O)S(=O)(=O)c2cccc(C(F)(F)F)c2)cc1 | -2.86%
O=C(Oc1ccccc1C(=S)N1CCCCC1)c1cc([N+](=O)[O-])cc([N+](=O)[O-])c1 | -1.38%
Cc1noc(/C=C/c2ccco2)c1S(=O)(=O)N1CCC(C(=O)Nc2ccc(Cl)cn2)CC1 | 2.84%
O=C(CCS(=O)(=O)c1ccccc1)Nc1ccc(Cl)c(Cl)c1 | 13.1%
CCCCCCCCN1C(=O)[C@@H](CC(=O)NCc2ccc(C)o2)C[C@@]2(C(=O)OC)C1=C[C@H](C(C)(C)C)O[C@@H]2C | 17.8%
O=C(OCC(=O)c1cccs1)c1ccc([N+](=O)[O-])o1 | 31.4% (active)
CCOC(=O)c1ccc(Nc2cc3ccccc3c(=O)[nH]2)cc1 | 94.2% (active)
CCN(C[C@H]1N[C@@](CC)(C(=O)OC)[C@H]2C(=O)N(Cc3ccccc3)C(=O)[C@@H]12)S(=O)(=O)c1ccccc1 | 6.5%
O=S(=O)(Nc1ccc2[nH]ncc2c1)c1ccccc1Cl | -2.37%
COc1ccccc1C1CC(=O)n2c(nc(-c3ccccc3)c2-c2ccccc2)S1 (stereo not drawn) | -11.5%
Cc1ccc(S(=O)(=O)N2CCN(C(=O)Cn3c(=O)cnc4ccccc43)CC2)c(C)c1 | 14.9%
CCNC(=S)N1CCN(S(=O)(=O)c2ccc(Cl)s2)CC1 | 11.2%
Cc1ccc(-n2ncc(C(=O)NC3CC3)c2C2CCN(C(=O)OC(C)(C)C)CC2)c(C)c1 | 16%
CCC(C)(C(=O)NC1CCCC1)N(C(=O)CNC(C)=O)c1ccc(C)cc1 (stereo not drawn) | 7.89%

Compound | inhibition
CCC1=NN(C(=O)Cc2ccc([N+](=O)[O-])cc2)C(O)(c2ccc(Br)cc2)C1 (stereo not drawn) | -9.95%
O=C(Nc1cccc(S(=O)(=O)N2CCCCC2)c1)c1ccc2c(c1)OCO2 | 30.3% (active)
CC(C)CN1CCC1(C)C(=O)Nc1ccc(OC(F)F)cc1 (stereo not drawn) | 15.4%
O=C(COc1ccc(Cl)cc1)N1CCN(c2cccc(C(F)(F)F)c2)CC1 | 32.4% (active)
O=C(NCc1ccc(F)cc1)c1cc(C2CCCCN2C(=O)c2cccs2)on1 (stereo not drawn) | -3.47%
Cc1noc(C)c1C(=O)OCC(=O)N1CCN(S(=O)(=O)c2ccc3ccccc3c2)CC1 | 4.27%
COc1cc(CN2CCCN(C)CC2)c([N+](=O)[O-])cc1OC | -3.03%
Cc1ccccc1-n1c(SCC(=O)Nc2cccc3ccccc23)nc(O)cc1=O | 32.7% (active)
NS(=O)(=O)c1ccc(CCNC(=O)c2ccc(Cl)cc2[N+](=O)[O-])cc1 | 2.43%
c1ccc(N2Cc3ccccc3-n3nncc3C2)nc1 | -2.36%
CCOc1cc(NC(=O)c2ccccc2C(=O)O)c(OCC)cc1NC(=O)c1ccccc1F | 35.5% (active)
C#CCO[C@@H]1C[C@H](n2cnc3c(=O)[nH]c(NC(=O)C(C)C)nc32)O[C@@H]1CO | -9.39%
CC(Oc1cccc(Cl)c1)C(=O)Nc1ccc(S(=O)(=O)Nc2ncccn2)cc1 (stereo not drawn) | -1.27%
CCN(CC(=O)Nc1c(F)cccc1F)C(=O)c1cnc(C)cn1 | 32.8% (active)
O=C(/C=C/c1cccs1)c1cc(Cl)ccc1OC(=O)N1CCOCC1 | 10.7%
O=C(Cn1cnc2c(OCc3ccccc3)ncnc21)NCc1nc2ccccc2[nH]1 | -9.89%
CCCC(=O)NC(=S)Nc1ccc(CN2CCOCC2)cc1 | 9.86%
Cc1ccc(-n2c(SCC(=O)Nc3cccc4ccccc34)nnc2-c2ccco2)cc1 | 7.16%
CN1CCN(C(=O)C2=C[C@H](c3ccc4c(c3)OCO4)C[C@H](OCc3ccc(CO)cc3)O2)CC1 | -2.44%
Cc1ccc(C(=O)CN2C(=O)NC3(CCc4ccccc43)C2=O)c(C)c1 (stereo not drawn) | -4.9%
NC1=CC(=O)C(=O)c2cccnc21 | 104% (active)
Cc1cc(C)cc(NC(=S)NC2CC3CCCC(C2)N3Cc2cccs2)c1 (stereo not drawn) | -9.42%
CC(=O)Nc1ccc(C(=O)NNC(=O)CCCCC(=O)NNC(=O)c2ccc(NC(C)=O)cc2)cc1 | 2.99%
CC(C(=O)Nc1ccccc1-c1ccccc1)N1CCOCC1 (stereo not drawn) | 30% (active)

Compound | inhibition
Cc1ccc(NC(=O)CN(C)Cc2ccc(F)cc2)c([N+](=O)[O-])c1 | -3.76%
CSCCC(NC(=O)COc1ccccc1)C(=O)N1CCN(c2cccc(C(F)(F)F)c2)CC1 (stereo not drawn) | 13.9%
CC(=O)NC(C(=O)NCC(N)=O)C(C)C (stereo not drawn) | 3.21%
COC(=O)C1=C(Nc2ccc(C)cc2)C=C(C)C(C(=O)OC)C1c1ccc(F)cc1 (stereo not drawn) | 15.8%
O=C(NCCc1c[nH]c2ccc(Cl)cc12)c1ccc([N+](=O)[O-])cc1 | -0.42%
Cc1ccc(S(=O)(=O)N(C)CC(=O)NCCc2c[nH]c3ccccc23)cc1 | 1.27%
O=C(NC1CCN(C(=S)NCc2ccco2)CC1)c1ccc(F)cc1 | 13.2%
CCOc1ccc(CNC(=O)C2CC(=O)N(C3CCCC3)C2)cc1OC (stereo not drawn) | 4.25%
Cc1ccc(S(=O)(=O)NC2CCCCCC2)cc1C(N)=O | -2.9%
COc1ccc(C(N)c2csc(NC(=O)Nc3cccc(C(F)(F)F)c3)n2)cc1 (stereo not drawn) | 36.4% (active)
COCCNC(=O)c1onc(CSc2cccc(C)c2)c1C(=O)O | -0.14%
O=C(COc1ccc(Cl)cc1)N1CCN(S(=O)(=O)c2ccc(Cl)cc2)CC1 | 9.84%
COc1ccc(C(C#N)N2N=C(C)CC2(C)C)cc1 (stereo not drawn) | 4.09%
CC(C)[C@H](NC(=O)N1CCn2c1nc1ccccc12)C(=O)NCCc1ccccc1 | 25.4%
CC1=C2C(=O)C3C(CC=C4CC(OC5OC(O)C(O)C(O)C5CO)CCC43C)C2CCC12OC1CC(C)CNC1C2C (stereo not drawn) | -3.46%
CCN(CC)CCCC(C)n1c2nc(=O)[nH]c(=O)c-2nc2cc(Cl)ccc21 (stereo not drawn) | 95.2% (active)
CC(C)[C@@H](C(=O)O)N(Cc1cccc(CN([C@H](C(=O)O)C(C)C)S(C)(=O)=O)c1)S(C)(=O)=O | 1.18%
COc1ccc(-n2nnnc2C(c2cccc3ccccc23)N2CCC(n3c(=O)[nH]c4ccccc43)CC2)cc1 (stereo not drawn) | 7.58%
CC(C(=O)Nc1ccc(Cl)cc1Cl)N1CC=C(c2ccccc2)CC1 (stereo not drawn) | -3.9%
Cc1ccc(NC(=O)COC(=O)C2C3CC4OC(=O)C2C4C3)cc1Cl (stereo not drawn) | 6.39%
Cc1cccc(OP(=O)(Oc2cccc(C)c2)OC(c2ccccc2)C(F)(F)F)c1 (stereo not drawn) | 2.83%
